# Test results reported in PubChem BioAssay AID588342 (National Center for Advancing Translational Sciences (NCATS), 2011).
# Screen size: about 360,000 compounds; about 25,000 (6.9%) were called active. Not shown: some 9% with an inconclusive outcome. The full list was thinned out, with actives kept by preference. A number with no mark means an inactive call. Calls follow the shape of the dose curve; as a rule, active = well fitted inhibition curve with a large enough effect; inconclusive = small, poorly fitted or top-dose-only effect; inactive = flat fitted curve, though single readings scatter.
# Molecular target: Luciferin 4-monooxygenase (Photinus pyralis) (UniProt P08659)
# Assay: qHTS profiling assay for firefly luciferase inhibitor/activator using purifed enzyme and Km concentrations of substrates (counterscreen for miR-21 project); also: nearly all actives have a fitted effect of over 55% in size;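 as to activity change, negative = inhibition: plate controls were vehicle for no effect and reference inhibitor for full effect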
# Conditions: purified FLuc, luminescence inhibition; series mostly up to 57.5 µM; activity change, negative = inhibition: at the top concentration
# Outline: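 Purified P. pyralis luciferase (10nM final) with 10uM D-luciferin and 10uM ATP (Km levels) in 50mM Tris acetate pH 7.5, 10mM Mg acetate, 0.01% Tween-20, 0.05% BSA; qHTS 6-point titration, ~60 µM downward; luminescence read.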
# Potency is read from the fitted curve at half-maximal effect.
# Sequence of Luciferin 4-monooxygenase (Photinus pyralis) (P08659 whole entry, looked up): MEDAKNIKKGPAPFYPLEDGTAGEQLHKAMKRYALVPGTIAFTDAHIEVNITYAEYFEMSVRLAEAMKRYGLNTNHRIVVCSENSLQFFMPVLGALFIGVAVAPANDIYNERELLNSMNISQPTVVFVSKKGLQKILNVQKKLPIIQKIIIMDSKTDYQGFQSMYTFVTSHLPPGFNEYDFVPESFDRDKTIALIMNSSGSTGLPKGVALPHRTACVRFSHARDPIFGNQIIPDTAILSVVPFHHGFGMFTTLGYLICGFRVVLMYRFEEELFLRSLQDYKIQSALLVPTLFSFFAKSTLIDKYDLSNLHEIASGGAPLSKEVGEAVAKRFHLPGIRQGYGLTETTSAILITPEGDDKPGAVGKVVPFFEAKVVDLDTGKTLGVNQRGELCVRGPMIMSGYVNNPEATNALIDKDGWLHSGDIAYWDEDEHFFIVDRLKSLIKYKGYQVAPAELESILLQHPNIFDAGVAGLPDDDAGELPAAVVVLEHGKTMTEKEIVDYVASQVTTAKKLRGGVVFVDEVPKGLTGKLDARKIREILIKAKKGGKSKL
Structure (SMILES),Potency,"activity change, negative = inhibition"
CC(C)NC(=O)C(=O)N/N=C/c1ccco1,–,5.52%
Cn1c(N)c(C(=O)COC(=O)COc2ccc(Cl)cc2)c(=O)n(C)c1=O,–,0.687%
C=C1CCC(N(O)c2cc(C)on2)C(=C)CCC2C1CC2(C)C (configuration not stated),–,-0.208%
O=C(Nc1ccc2oc(-c3ccc(O)c(Br)c3)nc2c1)c1cc2ccccc2o1,–,2.43%
O=C(N/N=C/c1ccco1)c1ccc(NC(=O)C2CC2)cc1,–,-5.08%
CCn1c(CSc2nc(C)cc(C)n2)nnc1SCC(N)=O,–,0.421%
O=C(c1cnn(-c2ccc(Cl)cc2)c1)c1ccccc1O,2.13 µM (active),–
CCOC(=O)c1cc2c(=O)n3ccccc3nc2n(CCCOC)c1=NC(=O)C(C)Oc1ccccc1 (configuration not stated),–,1.01%
CC(=O)c1cccc(NC(=O)Nc2ccc(C)cc2)c1,4.78 µM (active),–
Cc1cc(SCc2c(F)cccc2Cl)nc(=O)[nH]1,–,1.07%
CC(C)(C)c1ccc(C(=O)NCC(c2ccco2)S(=O)(=O)c2ccc(F)cc2)cc1 (configuration not stated),–,0.828%
COc1ccccc1CNC(=O)C1CCN(S(C)(=O)=O)CC1,–,2.3%
Oc1ccc2ccccc2c1N=Nc1nccs1,19 µM (active),–
O=C(O)C1CCN(C(=O)OCc2ccccc2)CC1,10.7 µM (active),–
Cc1ccc2sc(NNC(=O)c3ccc4c(c3)OCCO4)nc2c1C,–,-4.15%
COc1ccc(NS(=O)(=O)c2ccc(NC(=O)c3ccc(N(C)S(C)(=O)=O)cc3)cc2)cc1,–,8.07%
COc1cc(OC)c(NC(=O)c2cnc(N3CCCC3)nc2C)cc1Cl,–,2.64%
CN(CC(=O)Nc1ccccc1C(F)(F)F)C(=O)Cc1ccccc1F,–,0.869%
COc1ccc(C2(C)ON(c3ccccc3C(F)(F)F)C2=O)cc1 (configuration not stated),–,0.0812%
COc1ccc(S(=O)(=O)NCc2cccn2Cc2cccc(C)c2)cc1,–,-0.767%
CCn1c(CNC(=O)c2ccco2)nnc1SCC(=O)Nc1cccc(F)c1,–,4.49%
COc1cccc(CNc2nccn(-c3ccc(OC)c(OC)c3)c2=O)c1,–,-2.32%
COc1ccccc1Oc1ccc(N/C=C2/CCCC2=O)cc1,–,-13.2%
Cc1cc(C)n(C(=O)c2ccc(S(=O)(=O)N3CCCC3)cc2)n1,–,-0.0836%
CC(NC(=O)COC(=O)c1cc(=O)[nH]c2ccccc12)c1ccccc1 (configuration not stated),–,-7.16%
CCOC(=O)c1cc2c(nc1NC(=S)Nc1ccccc1)CC(C)(CC)OC2 (configuration not stated),–,1.94%

Structure (SMILES),Potency,"activity change, negative = inhibition"
CCOc1ccc(C2NC(=S)NC3=C2CCc2ccccc23)cc1 (configuration not stated),21.3 µM (active),–
OCCCN1c2ccccc2Nc2nnc(-c3ccccc3)cc21,1.9 µM (active),–
Cc1cccc(-n2ccnc2SCC(=O)Nc2cc(C(F)(F)F)ccc2Cl)c1,–,-5.71%
Cc1ccc2[nH]c3c(=O)n(CC(=O)NC(C)C)ncc3c2c1,–,-5.07%
CCc1ccccc1NC(=O)c1ccc2snnc2c1,–,-1.29%
Cc1ccc(C(=O)NCC(=O)OCC(=O)Nc2cccc(S(=O)(=O)N3CCCC3)c2)cc1C,9.53 µM (active),–
O=C(NCCCN1CCOCC1)c1cc(-c2cccc(O)c2)on1,–,-19%
O=C(CNC(=O)C1COc2ccccc2O1)N/N=C/c1cc(Br)c(O)c(Br)c1 (configuration not stated),–,-14.6%
CC1(c2ccc(Cl)cc2Cl)NC(=O)N(CC(=O)Nc2cccnc2Cl)C1=O (configuration not stated),–,-1.92%
CN(C(=O)c1cccc(OC2CCN(S(=O)(=O)N(C)C)CC2)c1)C1CCOC1 (configuration not stated),–,-17%
CCN(CC)c1ccc(C2C(C(N)=O)=C(C)Nc3nc(SCc4ccccc4)nn32)cc1 (configuration not stated),–,-0.212%
C/C(=N\NC(=O)c1cccc([N+](=O)[O-])c1)c1cccnc1,–,0.224%
C[N+]1(CCNC(=O)/C=N/O)CCCCC1,–,1.69%
CCCc1cc(C(=O)Nc2ccc(C(=O)OC)cc2)cs1,–,-14.7%
Cc1ccc(NC(=O)Nc2sc3nc4n(c(=O)c3c2C)CCC(C)CC4)c(Cl)c1 (configuration not stated),–,2.26%
COc1ccc(CCNC(=O)Cn2c(=O)cc(C(F)(F)F)c3c(C)nn(C)c32)c(OC)c1,–,7.08%
Cc1cc2nn(-c3ccc(Cl)cc3)nc2cc1NC(=O)C(C)C,0.379 µM (active),–
Cn1ncc(Br)c1C(=O)NCc1cccs1,–,-1.21%
C/C(=N\NC(=O)COc1c(C)cccc1C)c1cccs1,–,6.97%
O=C(CSc1cccc[n+]1[O-])c1ccc(-c2ccccc2)cc1,19 µM (active),–
COc1ccc2nc(/N=C(\N)NC(=O)Nc3ccccc3)nc(C)c2c1,26.9 µM (active),–
Cc1cccc(N2CCN(C(=O)c3ccc4c(c3)CCN4S(=O)(=O)c3ccccc3)CC2)c1C,–,-1.27%
O=C(Cc1ccccc1)Nc1sc2c(c1C(=O)Nc1ccc(Br)cc1)CCC2,–,-3.93%
CCN1C(=S)N[C@@H](c2cccc(C(F)(F)F)c2)C(C(=O)OC)=C1C,–,0.99%
CSc1nc(Nc2ccc(F)cc2)cc(-c2ccccc2)n1,–,-13%
O=C1c2ccccc2C(=O)N1CCCc1nc(-c2ccccc2)no1,–,-2.23%

Structure (SMILES),Potency,"activity change, negative = inhibition"
CCOc1ccc(NC(=O)CC(Cc2ccc(Cl)cc2)C(=O)O)cc1 (configuration not stated),–,6.23%
COCCOC(=O)c1[nH]c2c(c1C)C(=O)CC(c1ccc(OC)cc1)C2 (configuration not stated),–,2.45%
COc1cccc2cc(C(=O)N3CCN(C(=O)c4ccccc4)CC3)c(=O)oc12,–,1.94%
O=C(c1cccc(Cl)c1)N1CCN(CCc2ccncc2)CC1,–,0.749%
CCc1ccc(NC(=O)c2cc3c(=O)n(Cc4cccnc4)ccc3nc2C)cc1,–,-5.95%
Cc1[nH]n(-c2ccccc2)c(=O)c1N=Nc1ccccc1C(=O)N1CCCCC1,–,-2.84%
CCOc1ccccc1/C=N/Nc1nc2ccccc2o1,–,-1.3%
CC(C)(C)OC(=O)NCCCCCNC(=O)c1nc[nH]c1C(=O)NCc1ccccc1,–,-15.1%
COc1cc2ccccc2cc1C(=O)Nc1ccc(N2CCOCC2)cc1,–,7.87%
CC1CCCCC12NC(=O)N(CC(=O)Nc1ccc(S(=O)(=O)Nc3ncccn3)cc1)C2=O (configuration not stated),–,0.431%
O=C(Nc1ccccc1Cl)Nc1cccc2cccnc12,12 µM (active),–
N#CCC(=O)Nc1ccc(C(=O)OCC(=O)Nc2sc3c(c2C#N)CCCC3)cc1,–,-9.6%
CC1CCCCN1CC(=O)N1CCCc2c1c(=O)oc1ccc(OCc3ccccc3)cc21 (configuration not stated),–,-1.68%
CCOC(=O)c1c(C)[nH]c(C(=O)OCC(=O)N2CCCC2=O)c1C,12 µM (active),–
COc1ccc(C(=O)NNC(=S)NC(=O)c2ccccc2)cc1,–,-0.103%
O=C(Cc1cccs1)N(CC1CCCO1)C1(C(=O)NC2CCCCC2)CCCCC1 (configuration not stated),–,-2.36%
COc1ccc(-c2nn(-c3ccccc3)cc2/C=C\C(=O)Nc2ccc(C(=O)O)cc2)cc1,15.1 µM (active),–
CN=C1C=C/C(=N/N=c2\ccn(O)cc2C)C=C1C,15.1 µM (active),–
CC(=O)c1sc(NC(=O)c2ccc(C)cc2)nc1C,1.9 µM (active),–
COc1ccc(CNC(=O)CSc2n[nH]c(-c3ccc(F)cc3)n2)cc1,–,-15.8%
CCOc1ccc(NC(=O)Cn2cc(C(=O)c3ccc(C)cc3)c(=O)c3cc4c(cc32)OCCO4)cc1,–,-1.33%
COc1cc(C(=O)N2CCC(c3ccncc3)CC2)cc(OC)c1OC,–,-0.564%
C/C(=N\Nc1ncc(Cl)cc1Cl)c1ccc(S(=O)(=O)NCc2ccco2)cc1,16.9 µM (active),–
CC(=O)c1cccc(S(=O)(=O)N2CCC(n3nnc4cc(F)ccc43)CC2)c1,–,1.11%
COc1cc(NC(=O)Cn2c(=O)n(Cc3ccco3)c(=O)c3oc4ccccc4c32)cc(OC)c1,–,-1.65%
Cn1c(=NC(=O)c2cnccn2)sc2ccccc21,4.78 µM (active),–

Structure (SMILES),Potency,"activity change, negative = inhibition"
Cc1cc2c(c(=O)n1Cc1ccccc1)C1O[C@](CCCCN3C(=O)c4ccccc4C3=O)(Cc3ccccc31)O2,–,4.34% [at 11.5 µM]
Cc1ccc(Cl)c(NC(=O)CN2CCN(C=O)CC2)c1,–,-0.796%
Cc1ccc(OCC(=O)Nc2ccc(OCc3cc(=O)n4c(C)csc4n3)cc2)cc1C,–,-0.234%
O=C(Nc1nc2cc3c(cc2s1)OCCO3)c1cccc(S(=O)(=O)N2CCOCC2)c1,7.57 µM (active),–
CSc1ccc(NC(=O)Cn2nnnc2-c2ccccc2F)cc1,–,1.67%
COC(=O)[C@H](CC(C)C)NC(=O)N1CCCCC1C (some centres not stated),–,4.28%
COc1ccc(NC(=O)C/C(C)=N/NC(=O)c2cnccn2)cc1Cl,–,0.369%
Cc1ccccc1CNC(=O)C(=O)NCC(c1cccs1)S(=O)(=O)c1cccs1 (configuration not stated),–,-9.18%
COc1cc([N+](=O)[O-])ccc1NC(=O)CN1CCCC1,–,-1.25%
CC(C)(C)c1ccc(/C=C/C(=O)NC2CCS(=O)(=O)C2)cc1 (configuration not stated),–,-16%
CC(=O)c1ccc(NC(=O)c2nc3nc(C)cc(C(F)F)n3n2)cc1,–,-6.41%
COc1ccc2[nH]c(C(=O)N/N=C/c3cc(OC)c(OC)c(OC)c3)cc2c1,12 µM (active),–
O=C(Cn1[nH]c(=O)c2ccccc2c1=O)Nc1cccc(-c2nnc3n2CCCCC3)c1,–,-0.0091%
COc1cccc(NC(=O)CSc2nnc(-c3cccnc3)o2)c1,–,1.95%
CC(C)c1ccc(/C=C2\NC(=O)NC2=O)cc1,21.3 µM (active),–
O=C(Nc1cccnc1Oc1ncnc2cc(Cl)ccc12)c1ccc(F)cc1,–,-2.02%
CCC1C/C(=C/c2cccs2)C(=O)/C(=C/c2cccs2)C1 (configuration not stated),–,-0.238%
Cc1cc(C)n2nc(CNS(=O)(=O)c3c(F)c(F)c(F)c(F)c3F)nc2n1,–,-0.955%
Cc1cccc(N(C(=O)c2sc(C)nc2C)C(C(=O)NCC2CCCO2)c2ccccc2)c1 (configuration not stated),–,-0.32%
O=[N+]([O-])c1ccc2nc(-c3ccccn3)[nH]c2c1,12 µM (active),–
CCOc1ccc(S(=O)(=O)NCCC(=O)NCC2CCCO2)cc1 (configuration not stated),–,2.24%
COc1ccc(-c2nn(-c3ccccc3)cc2/C=C\C(=O)N2CCOCC2)cc1[N+](=O)[O-],–,0.818%
CCn1cc2nc(SCc3ccccc3Cl)n(CCc3ccccc3)c(=O)c2n1,–,-10.6%
COc1ccc(N(CCC(=O)NCCc2ccccc2)S(=O)(=O)c2ccc(C)cc2C)cc1,–,-19.9%
